Results reported in PubChem BioAssay AID2685 (National Center for Advancing Translational Sciences (NCATS), 2010).
Screen size: about 320,000 compounds; about 2,100 (0.66%) were called active. Another 53% or so got no clear call; they are omitted. The call rests on the fitted dose curve; in most records, active means well fitted inhibition curve with a large enough effect in the signal ratio, with a control signal flat (not every such curve was filed as active); inconclusive means small, poorly fitted or top-dose-only effect, or effect the other way, or a change in a side signal; inactive means flat fitted curve, though single readings scatter; the % refers to the signal ratio. For the sample, actives were picked, then their nearest neighbours and some compounds at random.
Potency means the concentration at half of the fitted maximal effect.

Test: qHTS Assay for Lipid Storage Modulators in Drosophila S3 Cells;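 on cell number change: cells counted by Cell Tracker Red CMTPX staining in the red channel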
Conditions: BODIPY lipid droplet fluorescence, 18-24 h, cells fed with added oleic acid; cell number change: measured here: cell count max response; series mostly up to 46.1 µM
Outline: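 Drosophila S3 cells loaded with oleic acid (400 uM, as added) and compounds at several concentrations; lipid droplets imaged by 488-nm laser-scanning cytometry, 500–530 nm intensity and object ratio to cell channel. Percent activity normalized to 20 uM Triacsin C.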
With CNC(=O)/C(C#N)=C/c1c(N2CCCCCC2)nc2ccccn2c1=O the Potency was “inactive” and the cell number change was 0.926%.
In the case of CC(C)CSc1nc2c(c(=O)[nH]c(=O)n2C)n1CCc1ccccc1, the Potency is reported as “inactive” and the cell number change is reported as 0.065%.
In the case of CC(C)(C)OC(=O)[C@H](NC(=O)OCc1ccccc1)c1ccccc1, the Potency is reported as “inactive” and the cell number change is reported as -4.27%.
With Cn1nc(C(=O)Nc2nc(-c3ccccn3)cs2)c2ccccc2c1=O the Potency was “inactive” and the cell number change was -20.7%.
With CCOc1ccc(C(C)=O)cc1CN1C(=O)NC2(CCCCC2C)C1=O (centres undefined) the Potency was “inactive” and the cell number change was -2.29%.
For Clc1ccc(OCc2nnc3n2CCCCC3)c(Cl)c1, the Potency was “inactive”.
With Cc1ccccc1NC(=O)C(C)Sc1nnc(-c2ccncc2)n1CC1CCCO1 (centres undefined) the Potency was 2.31 µM (active) and the cell number change was 3.95%.
With COc1ccc2nc(NC(=O)c3ccco3)sc2c1 the Potency was “inactive” and the cell number change was 9.21%.
With O=c1oc(-c2ccccc2)nc2sc3c(c12)CCCC3 the Potency was “inactive”.
With COc1ccc(CC(=O)NNC(=O)CSc2nnc(C)n2-c2ccccc2)cc1 the Potency was “inactive” and the cell number change was -9.57%.
For CCOc1ccccc1OCCn1ncc2ccc(OC)c(OC)c2c1=O, the Potency was “inactive” and the cell number change was 16.5%.
With O=C(O)CCC(=O)Nc1nnc(C(F)(F)F)s1 the Potency was 29.1 µM (active) and the cell number change was -2.24%.
For CC1CCN(Cc2cc(=O)oc3ccc4ccccc4c23)CC1, the Potency was “inactive” and the cell number change was 16.9%.
In the case of COc1ccc(/C(C)=C2\SC(=S)N(CCC(=O)O)C2=O)cc1, the Potency is reported as 16.4 µM (active) and the cell number change is reported as 7.05%.
With CCOc1ccc(-c2noc(-c3cccnc3)n2)cc1OCC the Potency was “inactive” and the cell number change was 2.29%.
In the case of CSc1cccc(NC(=O)C(C)NS(=O)(=O)c2ccc(F)cc2)c1 (centres undefined), the Potency is reported as “inactive”.
